# Results published in PubChem BioAssay AID1159580 (chemical genetic matrix, 2015).
# The campaign covered roughly 5,500 compounds. About 2,000 (36%) were called active. About 18% were inconclusive and are not listed. The list shows a part of the results. Unmarked numbers belong to inactive results. No stated cut-off is given here; in the data, active means normalized growth mostly below about 0.91 (no sharp cut-off); inconclusive means no clear call, values can overlap the other calls; inactive means mostly above about 0.92.
# Assay: chemical genetic growth profiling, strain panel (AID 1159580);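 further: tested at 20 µM; growth read once vehicle control cultures reached saturation at 30 °C; 1 = growth at the plate median or of vehicle wells; lower values mean less growth of the strain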
# Conditions: growth OD
# [1] = S. cerevisiae deletion strains, locus YDL101C, strain DUN1, hits give low values
# [2] = S. cerevisiae deletion strains, locus YHR030C, strain SLT2, hits give low values
compound,measurement,setting,value
Cc1onc(NC(=O)NC(=O)c2c(F)cccc2Cl)c1Br,normalized growth,"S. cerevisiae deletion strains, locus YAL013W, strain DEP1, hits give low values",1
same,normalized growth,"S. cerevisiae deletion strains, locus YBR229C, strain ROT2, hits give low values",0.996
same,normalized growth,"S. cerevisiae deletion strains, locus YCL061C, strain MRC1, hits give low values",1.03
same,normalized growth,[1],1.04
same,normalized growth,"S. cerevisiae deletion strains, locus YDR150W, strain NUM1, hits give low values",1.01
same,normalized growth,"S. cerevisiae deletion strains, locus YEL061C, strain CIN8, hits give low values",0.973
same,normalized growth,"S. cerevisiae deletion strains, locus YGR078C, strain PAC10, hits give low values",1.01
same,normalized growth,[2],0.96
same,normalized growth,"S. cerevisiae deletion strains, locus YHR087W, strain rtc3, hits give low values",0.971
same,normalized growth,"S. cerevisiae deletion strains, locus YJR043C, strain POL32, hits give low values",1.01
same,normalized growth,"S. cerevisiae deletion strains, locus YJR075W, strain HOC1, hits give low values",1.01
same,normalized growth,"S. cerevisiae deletion strains, locus YLR039C, strain RIC1, hits give low values",1
same,normalized growth,"S. cerevisiae deletion strains, locus YLR058C, strain SHM2 (second series), hits give low values",1
same,normalized growth,"S. cerevisiae deletion strains, locus YLR085C, strain ARP6, hits give low values",0.986
same,normalized growth,"S. cerevisiae deletion strains, locus YLR262C, strain YPT6, hits give low values",0.988
same,normalized growth,"S. cerevisiae deletion strains, locus YML094W, strain GIM5, hits give low values",0.973
same,normalized growth,"S. cerevisiae deletion strains, locus YMR219W, strain ESC1, hits give low values",0.998
same,normalized growth,"S. cerevisiae deletion strains, locus YMR263W, strain SAP30, hits give low values",1.01
same,normalized growth,"S. cerevisiae deletion strains, locus YNL153C, strain GIM3, hits give low values",1.02
same,normalized growth,"S. cerevisiae deletion strains, locus YNL298W, strain CLA4 (second series), hits give low values",1.01
same,normalized growth,"S. cerevisiae deletion strains, locus YNL322C, strain KRE1, hits give low values",1
same,normalized growth,"S. cerevisiae deletion strains, locus YNR030W, strain Alg12, hits give low values",0.981
same,normalized growth,"S. cerevisiae deletion strains, locus YOL006C, strain TOP1, hits give low values",1
same,normalized growth,"S. cerevisiae deletion strains, locus YPL055C, strain LGE1, hits give low values",0.964
same,normalized growth,"S. cerevisiae deletion strains, locus YPL241C, strain CIN2, hits give low values",1
same,normalized growth,"S. cerevisiae deletion strains, locus YPR135W, strain CTF4, hits give low values",0.977
same,normalized growth,"S. cerevisiae strains, strain wild type, hits give low values",1
O=C(NC(=O)c1c(F)cccc1Cl)OCc1ccc(Cl)cc1Cl,normalized growth,"S. cerevisiae deletion strains, locus YAR019C, strain CDC15, hits give low values",0.987
same,normalized growth,"S. cerevisiae deletion strains, locus YBL105C, strain PKC1, hits give low values",0.981
same,normalized growth,"S. cerevisiae deletion strains, locus YBR135W, strain CKS1, hits give low values",0.975
same,normalized growth,"S. cerevisiae deletion strains, locus YBR136W, strain MEC1, hits give low values",0.984
same,normalized growth,"S. cerevisiae deletion strains, locus YBR160W, strain CDC28, hits give low values",0.976
same,normalized growth,"S. cerevisiae deletion strains, locus YDL017W, strain CDC7, hits give low values",0.99
same,normalized growth,"S. cerevisiae deletion strains, locus YDL028C, strain MPS1, hits give low values",0.978
same,normalized growth,[1],0.989
same,normalized growth,"S. cerevisiae deletion strains, locus YDL108W, strain KIN28, hits give low values",0.976
same,normalized growth,"S. cerevisiae deletion strains, locus YDL132W, strain cdc53, hits give low values",0.984
same,normalized growth,"S. cerevisiae deletion strains, locus YDL214C, strain PRR2, hits give low values",0.879
same,normalized growth,"S. cerevisiae deletion strains, locus YDR052C, strain DBF4, hits give low values",0.978
same,normalized growth,"S. cerevisiae deletion strains, locus YDR054C, strain cdc34, hits give low values",0.979
same,normalized growth,"S. cerevisiae deletion strains, locus YDR226W, strain ADK1, hits give low values",0.983
same,normalized growth,"S. cerevisiae deletion strains, locus YDR477W, strain SNF1, hits give low values",0.915
same,normalized growth,"S. cerevisiae deletion strains, locus YER123W, strain YCK3, hits give low values",0.848
same,normalized growth,"S. cerevisiae deletion strains, locus YER133W, strain GLC7, hits give low values",0.893
same,normalized growth,"S. cerevisiae deletion strains, locus YFL009W, strain cdc4, hits give low values",0.985
same,normalized growth,"S. cerevisiae deletion strains, locus YFL029C, strain CAK1, hits give low values",0.987
same,normalized growth,"S. cerevisiae deletion strains, locus YFR003C, strain YPI1, hits give low values",0.98
same,normalized growth,"S. cerevisiae deletion strains, locus YFR019W, strain FAB1, hits give low values",0.941
same,normalized growth,"S. cerevisiae deletion strains, locus YFR028C, strain CDC14, hits give low values",0.988
same,normalized growth,"S. cerevisiae deletion strains, locus YGR040W, strain KSS1, hits give low values",0.9
same,normalized growth,"S. cerevisiae deletion strains, locus YGR052W, strain FMP48, hits give low values",0.9
same,normalized growth,"S. cerevisiae deletion strains, locus YGR092W, strain DBF2, hits give low values",0.831
same,normalized growth,[2],0.63 (active)
same,normalized growth,"S. cerevisiae deletion strains, locus YHR079C, strain IRE1, hits give low values",0.873
same,normalized growth,"S. cerevisiae deletion strains, locus YHR082C, strain KSP1, hits give low values",0.95
same,normalized growth,"S. cerevisiae deletion strains, locus YHR205W, strain SCH9, hits give low values",0.731
same,normalized growth,"S. cerevisiae deletion strains, locus YIL147C, strain SLN1, hits give low values",0.986
same,normalized growth,"S. cerevisiae deletion strains, locus YJL095W, strain BCK1, hits give low values",0.845
same,normalized growth,"S. cerevisiae deletion strains, locus YJL128C, strain PBS2, hits give low values",0.927
same,normalized growth,"S. cerevisiae deletion strains, locus YJL157C, strain FAR1, hits give low values",0.878
same,normalized growth,"S. cerevisiae deletion strains, locus YJR016C, strain ILV3, hits give low values",0.974
same,normalized growth,"S. cerevisiae deletion strains, locus YJR066W, strain TOR1 (second series), hits give low values",0.869
same,normalized growth,"S. cerevisiae deletion strains, locus YJR066W, strain TOR1, hits give low values",0.884
same,normalized growth,"S. cerevisiae deletion strains, locus YKL048C, strain ELM1, hits give low values",0.905
same,normalized growth,"S. cerevisiae deletion strains, locus YKL067W, strain YNK1, hits give low values",0.9
same,normalized growth,"S. cerevisiae deletion strains, locus YKL101W, strain HSL1, hits give low values",0.863
same,normalized growth,"S. cerevisiae deletion strains, locus YKL193C, strain SDS22, hits give low values",0.985
same,normalized growth,"S. cerevisiae deletion strains, locus YKL203C, strain TOR2, hits give low values",0.914
same,normalized growth,"S. cerevisiae deletion strains, locus YLR113W, strain HOG1, hits give low values",0.71 (active)
same,normalized growth,"S. cerevisiae deletion strains, locus YLR133W, strain CKI1, hits give low values",0.876
same,normalized growth,"S. cerevisiae deletion strains, locus YLR403W, strain SFP1, hits give low values",0.854
same,normalized growth,"S. cerevisiae deletion strains, locus YML070W, strain DAK1, hits give low values",0.858
same,normalized growth,"S. cerevisiae deletion strains, locus YMR001C, strain CDC5, hits give low values",0.985
same,normalized growth,"S. cerevisiae deletion strains, locus YMR205C, strain PFK2 (second series), hits give low values",0.906
same,normalized growth,"S. cerevisiae deletion strains, locus YMR277W, strain FCP1, hits give low values",0.98
same,normalized growth,"S. cerevisiae deletion strains, locus YNL006W, strain LST8, hits give low values",0.983
same,normalized growth,"S. cerevisiae deletion strains, locus YNL020C, strain ARK1, hits give low values",0.818
same,normalized growth,"S. cerevisiae deletion strains, locus YNL161W, strain CBK1, hits give low values",0.974
same,normalized growth,"S. cerevisiae deletion strains, locus YNL183C, strain NPR1, hits give low values",0.875
same,normalized growth,"S. cerevisiae deletion strains, locus YNL207W, strain RIO2, hits give low values",0.966
same,normalized growth,"S. cerevisiae deletion strains, locus YNL222W, strain SSU72, hits give low values",0.978
same,normalized growth,"S. cerevisiae deletion strains, locus YNL307C, strain MCK1 (second series), hits give low values",0.828
same,normalized growth,"S. cerevisiae deletion strains, locus YOL078W, strain AVO1, hits give low values",0.983
same,normalized growth,"S. cerevisiae deletion strains, locus YOL136C, strain PFK27, hits give low values",0.851
same,normalized growth,"S. cerevisiae deletion strains, locus YOR061W, strain CKA2, hits give low values",0.899
same,normalized growth,"S. cerevisiae deletion strains, locus YOR119C, strain RIO1, hits give low values",0.961
same,normalized growth,"S. cerevisiae deletion strains, locus YOR231W, strain MKK1, hits give low values",0.835
same,normalized growth,"S. cerevisiae deletion strains, locus YOR329C, strain SCD5, hits give low values",0.978
same,normalized growth,"S. cerevisiae deletion strains, locus YPL031C, strain PHO85, hits give low values",0.887
same,normalized growth,"S. cerevisiae deletion strains, locus YPL153C, strain RAD53, hits give low values",0.914
same,normalized growth,"S. cerevisiae deletion strains, locus YPL204W, strain HRR25, hits give low values",0.867
same,normalized growth,"S. cerevisiae deletion strains, locus YPL209C, strain IPL1, hits give low values",0.979
same,normalized growth,"S. cerevisiae deletion strains, locus YPL256C, strain CLN2, hits give low values",0.711 (active)
same,normalized growth,"S. cerevisiae deletion strains, locus YPR025C, strain CCL1, hits give low values",0.976
same,normalized growth,"S. cerevisiae deletion strains, locus YPR106W, strain ISR1, hits give low values",0.966
same,normalized growth,"S. cerevisiae deletion strains, locus YPR111W, strain DBF20, hits give low values",0.949
same,normalized growth,"S. cerevisiae deletion strains, strain NNK1, hits give low values",0.977
same,normalized growth,"S. cerevisiae deletion strains, strain TSCII, hits give low values",0.979
